Activity calls are given as the source filed them.
Tests used:
[1] = E. coli DRC41 culture turbidity changes, primary screen, E. coli filamentation inducer project, strain DRC41, OD650, 48 h (AID 1152);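 further: E. coli MC1000 strain DRC41 lacking acrAB efflux pump and sulA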; conditions: E. coli DRC41 (acrAB sulA), higher = more signal, called active from +8 up or from −8 down
[2] = small-molecule binders of probe aLefty1, primary screen, biochemical, small-molecule microarray, 635/667 nm fluorescence (AID 1153); conditions: higher = more signal;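 further: score merges spot fluorescence with signal-to-noise ratio from the scanned slide images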
[3] = PSAC antagonists in infected red cells, primary screen, cell-based, P. falciparum Indochina, OD700, 1 h (AID 1154); conditions: P. falciparum Indochina infected RBC osmotic lysis, higher = more signal, called active from +8 up or from −8 down
[4] = PSAC antagonists in infected red cells, primary screen, cell-based, P. falciparum Indochina, OD700, 2 h (AID 1155);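 further: lysis reports solute entry through the parasite surface anion channel PSAC; channel blockers reduce lysis of infected cells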; conditions: P. falciparum Indochina infected erythrocytes, osmotic lysis OD700; higher = more signal, called active from +8 up or from −8 down
[5] = osmotic lysis modulators in infected erythrocytes, primary screen, PSAC antagonist project, cell-based, P. falciparum Indochina, OD700, 3 h (AID 1156); conditions: higher = more signal, called active from +8 up or from −8 down
[6] = PSAC antagonists in infected red cells, primary screen, cell-based, P. falciparum Indochina, OD700, 18 h (AID 1157); conditions: P. falciparum Indochina infected erythrocytes, osmotic lysis OD700, 18 h; higher = more signal, called active from +8 up or from −8 down
[7] = modulators of S6 phosphorylation in cells, primary screen, cell-based, A549, cytoblot, luminescence, serum-stimulated (AID 1158); conditions: A549 phospho-S6 cytoblot, 5 h, higher = more signal;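 further: serum-stimulated A549 lung adenocarcinoma cells; signal is phosphorylated S6 detected by cytoblot immunostaining with HRP secondary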
[8] = target: NADPH oxidase 2 (Homo sapiens) (UniProt P04839); experiment: NOX2-dependent H2O2 signal modulators, primary screen, NOX inhibitor project, cell-based, HEK293-NOX2, PMA-stimulated, Amplex Red fluorescence (AID 1159); conditions: 45 min, higher = more signal, called active from +8 up or from −8 down; further: test concentration not given here
Sequence of NADPH oxidase 2 (Homo sapiens) (P04839 whole entry, looked up): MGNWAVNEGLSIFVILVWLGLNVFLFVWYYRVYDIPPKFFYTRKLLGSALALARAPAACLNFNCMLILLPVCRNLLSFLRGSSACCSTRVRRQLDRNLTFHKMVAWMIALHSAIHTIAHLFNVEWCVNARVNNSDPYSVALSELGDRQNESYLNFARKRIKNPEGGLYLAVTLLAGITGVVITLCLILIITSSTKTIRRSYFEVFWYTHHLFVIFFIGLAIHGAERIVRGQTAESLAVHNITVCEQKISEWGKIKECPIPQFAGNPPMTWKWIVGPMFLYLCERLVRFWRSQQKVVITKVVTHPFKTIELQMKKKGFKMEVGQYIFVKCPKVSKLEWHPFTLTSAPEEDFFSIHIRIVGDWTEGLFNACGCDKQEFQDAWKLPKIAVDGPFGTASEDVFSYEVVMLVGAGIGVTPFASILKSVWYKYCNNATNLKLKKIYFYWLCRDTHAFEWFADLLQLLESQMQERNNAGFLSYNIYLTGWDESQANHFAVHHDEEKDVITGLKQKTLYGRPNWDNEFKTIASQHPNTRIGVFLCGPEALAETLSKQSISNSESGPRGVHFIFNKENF

[9] = target: NADPH oxidase 4 (Homo sapiens) (UniProt Q9NPH5); experiment: NOX4-dependent H2O2 signal modulators, primary screen, NOX inhibitor project, cell-based, HEK293-NOX4, tetracycline-induced, Amplex Red fluorescence (AID 1160); conditions: 45 min, higher = more signal, called active from +8 up or from −8 down
Sequence of NADPH oxidase 4 (Homo sapiens) (Q9NPH5 whole entry, looked up): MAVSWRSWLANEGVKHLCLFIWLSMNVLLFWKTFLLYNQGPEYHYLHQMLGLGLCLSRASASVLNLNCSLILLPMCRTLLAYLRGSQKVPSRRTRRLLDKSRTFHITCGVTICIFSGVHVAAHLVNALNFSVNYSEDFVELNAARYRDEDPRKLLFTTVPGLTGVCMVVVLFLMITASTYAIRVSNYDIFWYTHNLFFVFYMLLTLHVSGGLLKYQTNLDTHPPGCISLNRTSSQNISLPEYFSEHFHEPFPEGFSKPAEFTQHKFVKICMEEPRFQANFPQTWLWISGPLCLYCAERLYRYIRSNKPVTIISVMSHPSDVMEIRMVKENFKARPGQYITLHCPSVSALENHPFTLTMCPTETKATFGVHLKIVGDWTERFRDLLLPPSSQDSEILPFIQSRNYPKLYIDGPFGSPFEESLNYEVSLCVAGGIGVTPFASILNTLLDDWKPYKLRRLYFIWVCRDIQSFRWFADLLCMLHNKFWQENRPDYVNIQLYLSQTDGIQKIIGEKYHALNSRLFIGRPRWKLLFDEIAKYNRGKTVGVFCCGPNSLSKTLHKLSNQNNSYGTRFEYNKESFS

[10] = target: NADPH oxidase 5 (Homo sapiens) (UniProt Q96PH1); experiment: NOX5-dependent H2O2 signal modulators, primary screen, NOX inhibitor project, cell-based, HEK293-NOX5, Amplex Red fluorescence (AID 1161); conditions: HEK293-NOX5, ionomycin, 45 min, higher = more signal
Sequence of NADPH oxidase 5 (Homo sapiens) (Q96PH1 whole entry, looked up): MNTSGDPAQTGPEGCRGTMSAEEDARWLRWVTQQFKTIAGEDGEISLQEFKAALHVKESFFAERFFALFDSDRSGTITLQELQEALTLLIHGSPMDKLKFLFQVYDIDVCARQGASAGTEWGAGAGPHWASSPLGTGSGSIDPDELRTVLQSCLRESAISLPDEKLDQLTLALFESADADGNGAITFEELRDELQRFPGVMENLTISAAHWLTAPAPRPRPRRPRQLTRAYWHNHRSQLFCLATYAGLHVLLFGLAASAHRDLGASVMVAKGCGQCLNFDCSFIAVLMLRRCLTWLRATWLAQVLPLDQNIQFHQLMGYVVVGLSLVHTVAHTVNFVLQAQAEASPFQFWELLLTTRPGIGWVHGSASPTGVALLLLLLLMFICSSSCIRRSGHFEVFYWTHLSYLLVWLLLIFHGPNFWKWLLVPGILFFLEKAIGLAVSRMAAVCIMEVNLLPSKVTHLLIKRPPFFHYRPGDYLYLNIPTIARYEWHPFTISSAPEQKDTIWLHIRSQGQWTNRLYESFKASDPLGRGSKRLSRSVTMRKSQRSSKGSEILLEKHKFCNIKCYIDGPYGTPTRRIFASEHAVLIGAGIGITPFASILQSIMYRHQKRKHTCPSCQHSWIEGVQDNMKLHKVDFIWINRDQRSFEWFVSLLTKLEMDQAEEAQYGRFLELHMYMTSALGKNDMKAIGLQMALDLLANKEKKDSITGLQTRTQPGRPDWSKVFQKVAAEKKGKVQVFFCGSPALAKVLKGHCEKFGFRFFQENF

[11] = A549 cell viability effects, profiling panel, calcein-AM fluorescence, 48 h, basal (AID 1162); conditions: higher = more signal; further: test concentration not given here
[12] = adipocyte viability effects, profiling panel, cell-based, 3T3-L1 adipocytes, calcein-AM fluorescence, 48 h, basal (AID 1163); conditions: 3T3-L1 adipocytes viability, higher = more signal; further: test concentration not given here
[13] = HepG2 cell viability effects, profiling panel, calcein-AM fluorescence, 48 h, basal (AID 1164); conditions: higher = more signal; further: test concentration not given here
[14] = MM1S cell viability effects, profiling panel, calcein-AM fluorescence, 48 h, basal (AID 1165); conditions: higher = more signal;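 further: viability of MM1S multiple myeloma cells under basal unstimulated conditions; test concentration not given here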
[15] = basal RPMI8226 viability, no added stimulus, profiling panel, cell-based, calcein-AM fluorescence, 48 h, PK04 Diversity Set (AID 1166); conditions: RPMI8226 myeloma viability, higher = more signal;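 further: cells grown under basal conditions without added stimulus; test concentration not given here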
[16] = basal HepG2 mitochondrial membrane potential changes, profiling panel, cell-based, JC-1 fluorescence, 24 h, 100 nL compound (AID 1167); conditions: higher = more signal; further: test concentration not given here
[17] = basal 3T3-L1 adipocyte mitochondrial potential changes, profiling panel, cell-based, JC-1 fluorescence, 3T3-L1 adipocytes, 24 h, 100 nL compound (AID 1168); conditions: JC-1 mitochondrial fluorescence, higher = more signal, called active from +8 up or from −8 down; further: test concentration not given here
[18] = basal RPMI8226 mitochondrial membrane potential changes, profiling panel, cell-based, JC-1 fluorescence, 24 h, 100 nL compound (AID 1169); conditions: RPMI8226 myeloma, JC-1 mitochondrial potential fluorescence, higher = more signal; further: test concentration not given here
[19] = basal MM1S mitochondrial membrane potential changes, profiling panel, cell-based, JC-1 fluorescence, 24 h, 100 nL compound (AID 1170); conditions: higher = more signal; further: test concentration not given here
[20] = A549 lung cancer cell viability effects, profiling panel, resazurin fluorescence, 24 h, PK04 Diversity Set (AID 1171); conditions: higher = more signal, called active from +8 up or from −8 down; further: test concentration not given here

Compound	z-score [1]	composite z-score [2]	z-score [3]	z-score [4]	z-score [5]	z-score [6]	z-score [7]	z-score [8]	z-score [9]	z-score [10]	z-score [11]	z-score [12]	z-score [13]	z-score [14]	z-score [15]	z-score [16]	z-score [17]	z-score [18]	z-score [19]	z-score [20]
CCCCOC(OCCCC)C(O)CSc1ccc2ccccc2c1 (stereo not given)	0.278 (inactive)	-0.103	5.46 (inactive)	0.667 (inactive)	-1.43 (inactive)	0.248 (inactive)	-0.455	-0.28 (inactive)	-0.657 (inactive)	-3.7	-1.28	-0.809	0.0428	-2.77	-1.04	-0.36	-0.239 (inactive)	0.591	-0.285	-0.911 (inactive)
CCc1cc2c(nc1CC)CCN(CCC(C)=NOC(C)CN1CCCCc3nc(C)c(C)cc31)C2 (stereo not given)	-1.74 (inactive)	0.131	5.84 (inactive)	0.499 (inactive)	1.54 (inactive)	0.539 (inactive)	-0.408	-3.06 (inactive)	-3.1 (inactive)	-2.84	0.115	0.97	0.101	-2.89	-0.51	6.12	-1.02 (inactive)	-0.39	-0.104	0.639 (inactive)
CC#CCOCCC=C1c2ccccc2[C@@H](OC)[C@@H]1C	0.673 (inactive)	-0.0004	1.25 (inactive)	-0.16 (inactive)	-0.156 (inactive)	0.0739 (inactive)	-0.161	0.114 (inactive)	0.936 (inactive)	0.696	0.0337	0.182	0.788	-2.36	-0.234	-0.19	-0.669 (inactive)	-0.773	-0.831	0.349 (inactive)
CCCNC(=O)OC[C@H]1O[C@H](CCON=C[C@@H](C)[C@H](OCc2ccccc2)C(C)C)C=C[C@@H]1Oc1ccc(OC)cc1	-0.103 (inactive)	-0.105	1.77 (inactive)	-1.58 (inactive)	0.141 (inactive)	-2.55 (inactive)	2.11	-1.7 (inactive)	0.368 (inactive)	-0.574	0.544	-0.0223	1.72	0.0415	-0.0657	0.479	0.024 (inactive)	0.499	-0.627	0.743 (inactive)

From PubChem BioAssay
